Source: PubChem BioAssay (National Center for Advancing Translational Sciences (NCATS))
D1 agonist = Allosteric Agonists of the Human D1 Dopamine Receptor: qHTS; HEK293 T-REx D1 cells, calcium flux, agonist mode; activation, % at 2 µM; hit rate 1% among 360,000
Target sequence (P21728 whole entry, looked up): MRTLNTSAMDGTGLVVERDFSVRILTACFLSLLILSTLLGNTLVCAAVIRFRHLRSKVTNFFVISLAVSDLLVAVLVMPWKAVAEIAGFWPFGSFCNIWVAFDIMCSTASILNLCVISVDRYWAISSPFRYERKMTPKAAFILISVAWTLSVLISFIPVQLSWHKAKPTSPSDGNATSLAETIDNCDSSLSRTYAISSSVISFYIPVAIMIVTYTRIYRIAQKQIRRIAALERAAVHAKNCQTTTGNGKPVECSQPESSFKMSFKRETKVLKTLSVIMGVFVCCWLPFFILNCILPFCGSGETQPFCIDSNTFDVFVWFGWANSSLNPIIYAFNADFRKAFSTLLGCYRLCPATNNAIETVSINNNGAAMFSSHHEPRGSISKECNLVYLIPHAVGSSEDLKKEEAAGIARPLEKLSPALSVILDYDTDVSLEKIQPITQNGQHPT
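Inducible HEK293 T-REx D1 cells, force-coupled to calcium signalling, were plated at 4000 cells/well with tetracycline and held overnight at 30 C. After no-wash calcium dye loading, compound-evoked calcium rise over 180 s flagged agonists.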
D1 potentiator = Potentiators of Human D1 Dopamine Receptor: qHTS. hit rate 0.036% among 360,000. D(1A) dopamine receptor (Homo sapiens), P21728. HEK293 TREx D1 cells, calcium flux, dopamine EC20 potentiation. potentiation, % at 10 µM. AID 504651, 2011; in the data active means potentiation above about 30%
TRHR ag = qHTS for Small Molecule Agonists and Allosteric Enhancers of Human TRH Receptor: Primary Screen for Agonists; TRHR cells, calcium flux fluo-8, FDSS agonist mode; activation, % at 2 µM; hit rate 0.18% among 360,000; AID 493084, 2011
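Read-out: compound-evoked intracellular calcium rise in TRHR cells, fluo-8 dye, kinetic FDSS fluorescence at 1 s/cycle following a 10-cycle baseline. Cells cultured overnight before dye loading (30 min–1.5 h, RT).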
TRHR PAM = qHTS for Small Molecule Agonists and Allosteric Enhancers of Human TRH Receptor: Primary Screen for Enhancers. hit rate 0.66% among 360,000. enhancement, % at 2 µM. TRHR cells, fluo-8 calcium fluorescence, EC20 TRH enhancement; in the data active means enhancement above about 30%
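TRHR-expressing cells loaded with fluo-8 calcium dye were read kinetically (ex 480/em 530) during compound addition, then stimulated with an EC20 of TRH (10 nM final). Enhancement of the Gq-mediated intracellular calcium response was scored.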
D1 antag = Antagonist of Human D 1 Dopamine Receptor: qHTS | hit rate 3.2% among 360,000 | HEK293 TREx D1 cells, calcium flux, dopamine EC80; hits give low values | activity change, negative = inhibition, % at 10 µM | D(1A) dopamine receptor (Homo sapiens), P21728; in the data active means activity change below about -30%
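HEK293 T-REx cells expressing inducible, force-coupled D1 receptor; no-wash Ca dye, 30–90 min RT. Cmpd → 180 s read at 1 Hz → EC80 DA → 180 s read.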
Numbers stand for hits; - = inactive; . = no result shown. A selection: hits, their analogues and other compounds. The true share with any hit is near 4.7%. Unless noted, no stated cut-off is given here; in the data, active means activation above about 30%; inactive means the rest.

SMILES	D1 agonist	D1 potentiator	TRHR ag	TRHR PAM	D1 antag
Cc1oc2cc3oc(=O)c(CCC(=O)N4CCCCC4)c(C)c3cc2c1C	-	-	-	-	-
CN1/C(=C\C=C2C(=O)NC(=S)NC2=O)C(C)(C)c2ccccc21	484	-	175	-	-
Nc1ccc2nonc2c1[N+](=O)[O-]	92	-	-	-	-
O=C(Nc1ccccc1F)OC1CN2CCC1CC2 (stereo not given)	-	-	-	-	-
COc1ccc(CN2CCCC(C(=O)c3ccc(Cl)cc3)C2)c(OC)c1 (stereo not given)	-	-	-	-	-35
O=C(Nc1ccccc1Cl)OC1CN2CCC1CC2 (stereo not given)	-	-	-	-	-38
O=C(c1cc(F)ccc1F)C1CCCN(Cc2ccc3nonc3c2)C1 (stereo not given)	-	-	-	-	-31
CN1C(CC(O)c2ccccc2)CCCC1CC(O)c1ccccc1 (stereo not given)	-	-	-	-	-45
COc1ccc(OCC(=O)N2CCN(Cc3cccc(OC)c3OC)CC2)cc1	-	-	-	-	-
O=C(Nc1ccc(Cl)cc1)OC1CN2CCC1CC2 (stereo not given)	30	-	-	-	-
O=S1(=O)N(CCN2CC=C(c3c[nH]c4cc(F)ccc34)CC2)c2cccc3c2N1CCC3	-	-	-	-	-41
Cc1cccc2sc(NC(=O)c3cccn(Cc4ccccc4)c3=O)nc12	-	-	-	-	.
Cn1c(O)c(C=Nc2ccc(Br)cc2)c(=O)n(C)c1=O	-	-	-	-	-
Cc1ccc(N2C(=O)NC(=O)/C(=C\c3cn(CC(=O)O)c4ccccc34)C2=O)cc1	-	-	-	-	-
NC(=O)CSc1nnc([C@@H](N)Cc2c[nH]c3ccccc23)o1	-	-	-	-	-44
Cc1cc(OCc2nn[nH]n2)c2c3c(c(=O)oc2c1)CCCC3	-	-	-	-	-
CCC1(CC)C(=O)NC(=Nc2cccc(C(F)(F)F)c2)NC1=O	31	-	-	-	-
COc1ccc2c(C)c(CCC(=O)N3C[C@H]4C[C@@H](C3)c3cccc(=O)n3C4)c(=O)oc2c1	-	-	-	-	-
Cc1cccc(N2C(=O)/C(=C/c3ccc(N4CCN(C)CC4)o3)C(=O)NC2=S)c1C	68	-	-	-	-
CCSc1nnc(NC(=O)c2cccn(Cc3ccc(Cl)cc3)c2=O)s1	-	-	-	-	-35
COC(=O)C1=C(c2ccc(F)cc2F)C[C@@H]2CC[C@H]1N2C(=O)N1CCCCC1	-	-	-	-	.
CCC12CN3CC(CC)(CN(C1)C3c1c(C)[nH]c(=O)[nH]c1=O)C2=O (stereo not given)	-	-	-	-	-
N#Cc1cccc(NC(=O)c2sc3nc4c(cc3c2N)N2CCC4CC2)c1	-	-	-	-	-
O=C(COc1ccc(Br)cc1)N1CCN(Cc2ccc3c(c2)OCO3)CC1	-	-	-	-	-34
Cc1cccc(-n2c(/C=C/c3cn(C)c4ccccc34)nc3ccccc3c2=O)c1	-	-	-	-	-
SMILES	D1 agonist	D1 potentiator	TRHR ag	TRHR PAM	D1 antag
COC(=O)C1=C(c2ccc(F)cc2OCc2ccccc2)C[C@@H]2CC[C@H]1N2C(=O)N1CCC(O)CC1	-	-	-	37	-
O=C(Nc1ccc(Br)cc1C(=O)c1ccccc1Cl)c1ccccc1F	-	-	-	-	-
Clc1ccc(CNC2CN3CCC2CC3)cc1 (stereo not given)	-	-	-	-	-75
Cc1ccccc1N1C(=O)NC(=O)/C(=C/c2ccc(N3CCOCC3)o2)C1=O	-	-	-	-	-
CNC(=O)c1cccn(Cc2cc(C(F)(F)F)cc(C(F)(F)F)c2)c1=O	30	-	-	-	-
C=CCn1c(O)c(C=Nc2ccc(N(CC)CC)cc2)c(=O)[nH]c1=O	31	-	-	-	-
COc1cccc(C2SCC(=O)Nc3c2c(C)nn3-c2ccc(C)c(Cl)c2)c1OC (stereo not given)	-	-	-	-	-
O=C(Nc1cccc(Cl)c1)OC1CN2CCC1CC2 (stereo not given)	-	-	-	-	-38
c1ccc2c(CCNCc3ccc4c(c3)OCO4)c[nH]c2c1	99	-	-	-	-43
FC(F)(F)Oc1ccc(C2NCc3ccccc3-n3cccc32)cc1 (stereo not given)	-	-	-	-	-
COC(=O)C1=C(c2ccc(Cl)c(C(F)(F)F)c2)C[C@@H]2CC[C@H]1N2C(=O)N1CCOCC1	-	-	-	-	-
c1ccc(CNCCc2c[nH]c3ccccc23)cc1	-	-	-	-	-
CC(C)Sc1nnc([C@@H](N)Cc2ccccc2)o1	75	-	-	-	-
COc1ccc(CNCCc2c(C)[nH]c3ccc(OC(F)(F)F)cc23)c(OC)c1	99	-	-	-	-55
CCN(CC)c1ccc(N=Cc2c(O)n(-c3ccc(Cl)cc3)c(=O)[nH]c2=O)cc1	-	-	-	-	-38
CSc1nnc([C@@H](N)Cc2ccccc2)o1	-	-	-	-	-
CCCN1CCC[C@H](c2cccc(O)c2)C1	-	-	-	-	-
O=C(CCn1nc(-c2ccc(Cl)cc2)ccc1=O)N1CCC2(CC1)OCCO2	-	-	-	-	-
CC(C)N1CC=C(c2c[nH]c3ccccc23)CC1	-	-	-	-	-
Cc1ccccc1-n1c(O)c(/C=C2/C(c3ccccc3)=Nc3ccccc32)c(=O)[nH]c1=O	-	-	-	-	-50
C/C=C(\C)C(=O)OC1C(C)=C2C(C1OC(=O)CCCCC)C(C)(OC(C)=O)CC(OC(=O)CCC)C1(O)C2OC(=O)C1(C)O (stereo not given)	109	-	-	-	-31
CCOc1ccccc1CNCCc1ccc2c(c1)OCO2	-	-	-	-	-
CCOc1ccc(CNCCc2ccc3c(c2)OCO3)cc1	30	-	-	-	-
CCC(=O)c1cn(Cc2ccccc2)c2ccccc12	-	-	-	-	-
Cc1ccc(-n2c(/C=C\c3ccc(F)c(F)c3)nc3ccccc3c2=O)c(C)c1	-	-	-	-	-
Cc1ccccc1N1C(=O)/C(=C/c2ccco2)C(=O)NC1=S	-	-	-	-	-
